# Measured values from PubChem BioAssay (NCATS).
# Inconclusive results are not listed. Calls of active or inactive are those of the source. Calls come from the whole dose curve; as a rule, active = well fitted inhibition curve with a large enough effect; inconclusive = small, poorly fitted or top-dose-only effect; inactive = no such curve, though single readings can be large or run the other way.
# Assay: Primary qHTS for inhibitors of nuclear receptor binding SET domain protein 2 (NSD2) in an RCH-ACV wild type WT cells (2C) (AID 1645877); note: nearly all actives have a fitted effect of over 70% in size
# Conditions: RCH-ACV (leukaemia line) NSD2 WT (2C) viability, CellTiter-Glo, 72 h; series mostly up to 44.9 µM; activity change, negative = cell killing: at the top concentration
# % is set by controls: 0 for no effect and ±100 for the full control effect.
SMILES,"activity change, negative = cell killing",outcome
CC(=O)OCC1OC(O[C@H]2CC[C@]34C[C@]35CC(O)[C@]3(C)[C@@H]([C@H](C)CC/C=C(\C)C(=O)O)C(O)C[C@@]3(C)C5CC[C@H]4C2(C)C)C(O)C(O)C1OC1OCC(O)C(O)C1O (stereo not given in full),-13.7% [at 9.23 µM] (inactive),
CC1=CC(=O)C2C(C)(C)CCC[C@]2(C)[C@H]1CC[C@H](C)CC(=O)O (stereo not given in full),-0.611% (inactive),
COC(=O)C1=CO[C@@H](O[C@@H]2O[C@H](CO)[C@@H](O)[C@H](O)[C@H]2O)[C@H]2[C@@H]1C=C[C@]21C=C([C@H](C)OC(=O)/C=C/c2ccc(O[C@@H]3O[C@H](CO)[C@@H](O)[C@H](O)[C@H]3O)cc2)C(=O)O1,-0.208% [at 17.3 µM] (inactive),
CC(C)=C1C[C@@]2(C)C(=CC1=O)CC[C@@H](O)[C@@H]2C,-5.21% (inactive),
O=C(OC[C@H]1O[C@H](O[C@]2(CO)O[C@H](CO)[C@@H](O)[C@@H]2O)[C@H](O)[C@@H](O)[C@@H]1O)c1ccc(O)cc1,,inactive [at 17.3 µM]
COc1cc(/C=C/C(=O)OCC2OC(OC3(CO)OC(CO)C(O)C3O)C(O)C(O)C2O)ccc1O (stereo not given),-2.04% [at 17.3 µM] (inactive),
C=C1[C@H]2CCC3[C@]4(C)CCC[C@@](C)(C(=O)O)C4CC[C@]3(C2)[C@H]1OC(C)=O (stereo not given in full),2.74% (inactive),
CC1=CC(=O)CC(C)(C)C1CCC(C)O[C@@H]1O[C@H](CO)[C@@H](O)[C@H](O)[C@H]1O (stereo not given in full),-0.814% (inactive),
COc1cc(CO)ccc1O[C@@H]1O[C@H](CO)[C@@H](O)[C@H](O)[C@H]1O,-11.5% (inactive),
C[C@]1(OC(=O)/C=C\c2ccc(O)cc2)C[C@@H](O)[C@]2(O)C=CO[C@@H](O[C@@H]3O[C@H](CO)[C@@H](O)[C@H](O)[C@H]3O)C12 (stereo not given in full),-17.3% [at 17.3 µM] (inactive),
